# According to paper PMC4552634, “A New Set of Chemical Starting Points with Plasmodium falciparum Transmission-Blocking Potential for Antimalarial Drug Discovery” (PLoS ONE, 2015):
# Hit rate of the full screen: of about 13,000 compounds, about 3,200 (25%) showed an effect of 50% or more. The list shows a part of the results.
# System: P. falciparum stage V gametocytes
# Design: BacTiter-Glo ATP luminescence viability of purified stage V gametocytes in 384-well plates, per cent inhibition versus DMSO
# Conditions: 48 h, 5 µM; inhibitor
row,Compound,% Inhibition [%]
1,Cc1cc2nc(-c3ccc(SCC(=O)Nc4ccc5c(c4)OCCO5)nc3)[nH]c2cc1C [TCMDC-125353],21.88
2,CN1CCN(c2ccc3nc(-c4ccc(Cc5cc(Cl)ccc5OCc5ccccc5)o4)[nH]c3c2)CC1 [TCMDC-136708],-32.6
3,O=C(/C=C/c1ccc(Cl)c(Cl)c1)NC1CCC(CN2CCC(c3c[nH]c4ccccc34)CC2)CC1 (centres unmarked) [TCMDC-139447],56.58
4,CCN1CCC(N(Cc2ccc(-c3ccc(C(F)(F)F)cc3)cc2)C(=O)Cn2c(CCc3cccc(F)c3F)nc(=O)c3ccccc32)CC1 [TCMDC-141048],116.3
5,CCCNc1ccc(-c2cc(C(N)=O)c3[nH]cc(C4CCN(S(=O)(=O)CC)CC4)c3c2)cn1 [TCMDC-136721],8.74
6,CN(CCCc1c[nH]c2ccccc12)CC1CCN(C(=O)/C=C/c2ccc(Cl)c(Cl)c2)CC1 [TCMDC-140117],55.67
7,CCOC(=O)CC[C@H](NC(=O)c1ccc(NS(=O)(=O)c2ccc(-c3cnc(N)[nH]c3=O)cc2)cc1)C(=O)OCC [TCMDC-137679],3.183
8,Cc1ccc(Nc2nccc(N(C)c3ccc4c(c3)nc(NC(=O)Cc3ccc(Cl)c(Cl)c3)n4C)n2)cc1S(N)(=O)=O [TCMDC-141965],-9.254
9,CCOCCCn1c(=N)c(C(=O)NCc2ccc(OC)cc2)cc2c(=O)n3cccc(C)c3nc21 [TCMDC-125406],75.07
10,O=C(O)C(F)(F)F.c1cc(CNCCc2ccncc2)cc(-c2ccc(-c3nc4ccccc4[nH]3)cc2)c1 [TCMDC-132856],-34.48
11,Cc1ccc(-n2c(C)nc3c(Nc4ccc(-c5ccncc5)cc4)ncnc32)c(C)c1 [TCMDC-136289],103.3
12,O=C(/C=C/c1c(Cl)cccc1Cl)NC1CCC(CN2CCC(c3c[nH]c4ccncc34)CC2)CC1 (stereo not drawn) [TCMDC-140220],108.5
13,O=C(Nc1ccc(OC2CCN(Cc3ccc(F)cc3)CC2)c(Cl)c1)c1ccc(F)cc1 [TCMDC-133752],7.555
14,CCCCOC(=O)c1ccc(Nc2cc(C)nc3ccc(OC)cc23)cc1 [TCMDC-124192],8.663
15,Fc1ccc2[nH]c(-c3ccc(-c4ccc(CN5CCC(CCN6CCCCC6)CC5)cc4)cc3)nc2c1 [TCMDC-133924],105.4
16,c1cc(COc2ccc(C3=NCCN3)cc2)nc(COc2ccc(C3=NCCN3)cc2)c1 [TCMDC-137805],-1.887
17,COc1ccc2ncc(Cl)c(NCC3(O)CCC(NCc4ccc5c(n4)NC(=O)CS5)CC3)c2n1 (centres unmarked) [TCMDC-134671],11.29
18,Cc1cc(C)cc(-n2c(C)cc(/C=C3\SC(=Nc4ccc(Cl)cc4)NC3=O)c2C)c1 [TCMDC-124103],64.96
19,CC(C)(C)OC(=O)C1CCCN(Cc2ccc(-c3cccc(-c4nc5ccccc5[nH]4)c3)cc2)C1.O=C(O)C(F)(F)F (centres unmarked) [TCMDC-132560],11.65
20,Cc1cc(NCC2CCN(CC3CCCCC3)C2)nc(Nc2ccc(Cl)cc2)n1 (stereo not drawn) [TCMDC-137020],-71.76
21,Cc1cccc(CN2CCC(Oc3ccc(NC(=O)c4cccs4)cc3Cl)CC2)n1 [TCMDC-133964],24.07
22,Cc1noc(C)c1-c1cccc(CNCc2cccc(-c3cccc(-c4nc5cc(F)ccc5[nH]4)c3)c2)c1.O=C(O)C(F)(F)F [TCMDC-133064],-20.89

row,Compound,% Inhibition [%]
1,N#Cc1ccc(NC(=NCc2cccnc2)Nc2ccc(-c3ccccc3)cc2)c(O)c1 [TCMDC-140208],-10.63
2,Cc1cc(OCCCN2CCCC2)ccc1NC(=O)COc1ccc(Cl)cc1C(=O)c1cc(C#N)cc(C(F)(F)F)c1 [TCMDC-138904],58.86
3,COc1ccc(-c2ccc3c(-c4cccc(S(C)(=O)=O)c4)cnc(N)c3c2)cc1 [TCMDC-134494],3.475
4,Cc1ccc(C(=O)NC2CCN(CCNC(=O)Nc3cc(C)nc4ccccc34)CC2)cc1 [TCMDC-136172],-7.111
5,CCCCCCn1c(Sc2ccc(C#N)c([N+](=O)[O-])c2)nnc1-c1cccc(Cl)c1 [TCMDC-135594],24.59
6,COc1ccc(Cl)cc1N1CCN(CCCNC(=O)c2ccc(-c3nc4cc(Cl)c(F)cc4[nH]3)cc2)CC1 [TCMDC-140094],66.12
7,COc1ccc(-c2cccc(NC(=O)c3cccc(C#N)c3)c2)cc1CN1CCCC1 [TCMDC-132623],25.04
8,c1ccc(CN2CCC(NCc3ccccc3-c3ccc(CNC4CCCC4)cc3)CC2)cc1 [TCMDC-140473],106.4
9,CN1CCN(c2ccnc3ccc(NC(=O)Nc4ccc(-c5ccncc5)c(C(F)(F)F)c4)cc23)CC1 [TCMDC-139260],40.16
10,O=C(N[C@H]1CCCC[C@H]1C(=O)O)c1ccccc1 [TCMDC-124293],-3.601
11,O=S(=O)(NCCN1CCCC1)c1ccc(-c2cccc(CNC3Cc4ccccc4C3)c2)cc1 [TCMDC-132215],70.89
12,Cc1ccc(-c2nnc(Nc3ccc(C(=O)N4CCCCC4)cc3)c3ccccc23)cc1S(=O)(=O)NCC1CCCO1 (stereo not drawn) [TCMDC-125618],37.21
13,O=C(CCc1cccnc1)Nc1ccc(-c2cccc(-c3nc4ccc(F)cc4[nH]3)c2)cc1 [TCMDC-132146],-0.1199
14,Cc1cc(C2CCN(CCCCNC(=O)c3ccc(-c4ccc(C(F)(F)F)cc4)cc3)CC2)c(C)cc1OCCO [TCMDC-138798],-10.99
15,Cc1cc(-c2nc3ccc(CN4CCN(C)CC4)cc3[nH]2)nn1Cc1cc(Cl)ccc1OCc1ccccc1 [TCMDC-136883],19.79
16,CN1CC=C(c2c[nH]c3ccc(OC(=O)c4ccccc4)cc23)C1 [TCMDC-139100],-51.1
17,Cc1cccc2[nH]c(-c3ccc(-c4cccc(CN5CCN(CCO)CC5)c4)cc3)nc12 [TCMDC-133029],-7.664
18,Cc1cccc2nc(-c3cccc(-c4ccc(CNCc5cnn(-c6ccccc6)n5)cc4)c3)[nH]c12.O=C(O)C(F)(F)F [TCMDC-132965],-15.5
19,CN(C)C(=O)O[C@@H]1CN[C@H](C#Cc2cc3ncnc(Nc4ccc5c(cnn5Cc5cccc(F)c5)c4)c3s2)C1 [TCMDC-135233],25.46
20,O=C(NC(Nc1ccc([N+](=O)[O-])cc1)C(Cl)(Cl)Cl)c1ccc(Cl)cc1 (centres unmarked) [TCMDC-125818],63.58
21,Cc1ccc(S(=O)(=O)N2CCCN(C(=O)c3cc(-c4ccccc4)n[nH]3)CC2)cc1 [TCMDC-125243],32.96
22,OC(CNCc1ccccc1OCc1ccccc1)c1cc(Br)cs1 (centres unmarked) [TCMDC-140398],22.96
